Read-out in assay [1]: Urokinase-type plasminogen activator receptor (uPAR), PLAUR (gene 5329)
The experiment in a line: BSK_4H_uPAR: BioMAP Diversity Plus: 4H Assay for Urokinase-type plasminogen activator receptor (uPAR) Biomarker Activity (AID 2283030). Conditions: primary human endothelial cells (HUVEC); actives raise or lower the signal. The gist of the method:
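HUVEC, 24 h post-dose; uPAR by ELISA; bidirectional fit vs DMSO baseline.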

Read-out in assay [2]: Human Leukocyte Antigen - DR isotype (HLADR), HLA-DRA (gene 3122)
The experiment in a line: BSK_BE3C_HLADR: BioMAP Diversity Plus: BE3C Assay for Human Leukocyte Antigen - DR isotype (HLADR) Biomarker Activity (AID 2283032). Conditions: primary human bronchial epithelial cells; actives raise or lower the signal. The gist of the method: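 Human primary bronchial epithelial cells in the BE3C system were exposed to chemicals for 24 h, after which HLA-DR levels were quantified by ELISA. Activity was fitted bidirectionally, gain or loss of signal, against DMSO as negative control and baseline.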

Read-out in assay [3]: Vascular cell adhesion molecule 1 (VCAM1), VCAM1 (gene 7412)
The experiment in a line: BSK_4H_VCAM1: BioMAP Diversity Plus: 4H Assay for Vascular cell adhesion molecule 1 (VCAM1) Biomarker Activity (AID 2283033).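 As to outcome: cell-surface VCAM-1 protein measured by ELISA.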 Conditions: primary human endothelial cells (HUVEC); actives raise or lower the signal. The method in brief: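 Primary human umbilical vein endothelial cells were exposed to chemicals for 24 h, after which VCAM-1 was quantified by ELISA. Responses were fitted bidirectionally against DMSO as negative control and activity baseline.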

Read-out in assay [4]: Interferon-gamma inducible Protein 10 (IP10), CXCL10 (gene 3627)
The experiment in a line: BSK_BE3C_IP10: BioMAP Diversity Plus: BE3C Assay for Interferon-gamma inducible Protein 10 (IP10) Biomarker Activity (AID 2283034). Conditions: primary human bronchial epithelial cells; actives raise or lower the signal. The gist of the method:
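Human primary bronchial epithelial cells were exposed to chemicals for 24 hours, after which IP-10 levels were measured by ELISA. Data were fitted bidirectionally against DMSO, which served as the negative control and activity baseline.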

Read-out in assay [5]: Monokine induced gamma interferon (MIG), CXCL9 (gene 4283)
In words: BSK_BE3C_MIG: BioMAP Diversity Plus: BE3C Assay for Monokine induced gamma interferon (MIG) Biomarker Activity (AID 2283035).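 As to outcome: MIG protein measured by ELISA in BE3C cultures after 24 h of dosing.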 Conditions: primary human bronchial epithelial cells; actives raise or lower the signal. The method in brief:
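ELISA read-out of MIG in human lung bronchial epithelial primary cultures, 24 h post-dosing. Bidirectional curve fit vs DMSO baseline.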

Read-out in assay [6]: Transforming growth factor beta 1 (TGFb1), TGFB1 (gene 7040)
The experiment in a line: BSK_BE3C_TGFb1: BioMAP Diversity Plus: BE3C Assay for Transforming growth factor beta 1 (TGFb1) Biomarker Activity (AID 2283036). Conditions: primary human bronchial epithelial cells; actives raise or lower the signal. The gist of the method: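 Human primary bronchial epithelial cells (BE3C system) were dosed with chemical and TGF-b1 levels measured by ELISA at 24 h. Activity was fitted bidirectionally relative to DMSO negative control as baseline.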

Read-out in assay [7]: Plasminogen activator inhibitor-1 (PAI1), SERPINE1 (gene 5054)
In words: BSK_BE3C_PAI1: BioMAP Diversity Plus: BE3C Assay for Plasminogen activator inhibitor-1 (PAI1) Biomarker Activity (AID 2283037). Conditions: primary human bronchial epithelial cells; actives raise or lower the signal. The gist of the method: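 Human primary bronchial epithelial cells were exposed to chemical for 24 h, then PAI-1 was quantified by ELISA. Activity was fitted bidirectionally relative to the DMSO negative control baseline.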

Read-out in assay [8]: urokinase plasminogen activator (uPA), PLAU (gene 5328)
In words: BSK_BE3C_uPA: BioMAP Diversity Plus: BE3C Assay for urokinase plasminogen activator (uPA) Biomarker Activity (AID 2283038).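 As to outcome: uPA protein level quantified by ELISA in cell cultures; uPA read one day after compound addition.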 Conditions: primary human bronchial epithelial cells; actives raise or lower the signal. The gist of the method:
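ELISA read-out of uPA in human lung primary bronchial epithelial cultures, 24 h post-dosing. Gain or loss of signal fitted bidirectionally relative to DMSO baseline; cytotoxicity checked in parallel cultures via SRB total protein stain.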

Read-out in assay [9]: Urokinase-type plasminogen activator receptor (uPAR), PLAUR (gene 5329)
In words: BSK_BE3C_uPAR: BioMAP Diversity Plus: BE3C Assay for Urokinase-type plasminogen activator receptor (uPAR) Biomarker Activity (AID 2283039).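 As to outcome: uPAR protein level measured by ELISA on the cells; cells exposed to compound for one day before measurement.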 Conditions: primary human bronchial epithelial cells; actives raise or lower the signal. The method in brief:
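Primary human bronchial epithelial cells were dosed with chemical and harvested 24 h later; uPAR was quantified by ELISA. Activity was fitted bidirectionally against DMSO as negative control and baseline.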

Read-out in assay [10]: Vascular endothelial growth factor receptor 2 (Homo sapiens) (UniProt P35968)
In words: BSK_4H_VEGFRII: BioMAP Diversity Plus: 4H Assay for Vascular endothelial growth factor receptor 2 (VEGFR2) Biomarker Activity (AID 2283031). Conditions: primary human endothelial cells (HUVEC); actives raise or lower the signal. The gist of the method: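 HUVEC (human primary), 4H system; 24 h post-dose; VEGFRII by ELISA; bidirectional curve fit vs DMSO baseline; gain or loss of signal scored.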

Values joined by “and” are separate entries in the source; they are usually repeats but may differ in a detail not shown here. Identical values can stand only once. Active and inactive are the calls of the source. The calls were made as follows: active = hit-call score of the fitted dose curve at least 0.9, where 1 is the maximum; inactive = score below 0.9.

For `O=[N+]([O-])c1cc(C(F)(F)F)c(Cl)c([N+](=O)[O-])c1Nc1ncc(C(F)(F)F)cc1Cl`, the concentration at half-maximal activity (AC50) in assay [1] was 1.4 µM (active) and 2.25 µM (active); in assay [2] it was 1.52 µM (active) and 3.78 µM (active); in [3], 1 µM (active) and 2.33 µM (active); in assay [4] it was 1.23 µM (active) and 4.77 µM (active); in assay [5], 4.03 µM (active) and 7.17 µM (active); in assay [6], 2.51 µM (active) and 9.94 µM (active). In addition, the AC50 in [7] was 7.78 µM (active) and 8.98 µM (active); in assay [8], 2.19 µM (active) and 1.62 µM (active); in [9], 7.71 µM (active) and 8.37 µM (active).
With `CCCSP(=O)(OCC)SCCC`, the result in assay [1], in assay [2], in assay [3], in assay [4], in assay [5] and in [6] was inactive. In addition, the result in assay [7] and in assay [8] was inactive.
As to `C[Si](Cn1cncn1)(c1ccc(F)cc1)c1ccc(F)cc1`, the outcome in assay [1], in assay [10], in assay [2], in assay [3], in assay [4] and in assay [5] was inactive. The result in assay [6], in [7] and in assay [8] was inactive.
Take `CCOC(=O)COc1cc(-c2nn(C)c(OC(F)F)c2Cl)c(F)cc1Cl`: the result in [10], in [2], in [3], in [4], in assay [5] and in assay [6] was inactive. Moreover, the outcome in [7] and in assay [8] was inactive.
Consider `CSc1nnc(C(C)(C)C)c(=O)n1N`, for which the outcome in assay [1], in assay [2], in [3], in assay [5], in [6] and in [7] was inactive. The result in assay [8] was inactive. Moreover, in assay [4], the half-maximal activity concentration (AC50) is 7.16 µM (active).
`COc1ccc(C(=CC(=O)N2CCOCC2)c2ccc(Cl)cc2)cc1OC`: the result in [1], in assay [10], in [2], in [3], in assay [4] and in assay [5] was inactive. Besides, the outcome in assay [6], in assay [7] and in assay [8] was inactive.
For the compound `CC(C)=CC1C(C(=O)OCN2C(=O)C3=C(CCCC3)C2=O)C1(C)C` (stereo not drawn), the half-maximal activity concentration (AC50) is 8.64 µM (active) in assay [1] and 20 µM (active) in assay [2]. Moreover, the outcome in assay [3], in [4], in [5], in [6], in assay [7] and in [8] was inactive. For the same compound, the outcome in [9] was inactive.
Turning to `Cc1ccn2nc(S(=O)(=O)Nc3c(F)cccc3F)nc2n1`, the outcome in assay [1], in assay [10], in assay [2], in [3], in assay [4] and in assay [5] was inactive. For the same compound, the result in [6], in assay [7] and in assay [8] was inactive.
In the case of `COP(=O)(OC)C(O)C(Cl)(Cl)Cl` (stereo not drawn), the result in assay [1], in assay [10], in assay [2], in [3], in assay [4] and in assay [5] was inactive. Further, the outcome in assay [6], in assay [7] and in assay [8] was inactive. Besides, in assay [9], the AC50 is 5.49 µM (active).
`COc1cccc(C(=O)NN(C(=O)c2cc(C)cc(C)c2)C(C)(C)C)c1C`: the result in assay [10], in [2], in [3], in assay [4], in [5] and in [6] was inactive. For the same compound, the result in assay [7] and in assay [8] was inactive.
Regarding `CON=C(C(=O)OC)c1ccccc1CON=C(C)c1cccc(C(F)(F)F)c1`, the outcome in assay [1], in assay [2], in [3], in [5], in [6] and in assay [8] was inactive. The figures for the AC50 in assay [4], in assay [7] and in assay [9] were 20 µM (active), 8.79 µM (active) and 5.37 µM (active), respectively.
As for `Cc1cc(C2CC2)nc(Nc2ccccc2)n1`, the result in assay [1], in [3], in assay [4], in [5], in [6] and in assay [7] was inactive. Further, in assay [8], the outcome was inactive. The concentration at half-maximal activity (AC50) in assay [2] was 5.17 µM (active).
Turning to `CSc1nc(NC(C)C)nc(NC(C)C)n1`, the outcome in [1], in [2], in assay [3], in [4], in assay [5] and in assay [6] was inactive. Moreover, the outcome in assay [7] and in [8] was inactive.
Turning to `Nc1c(Cl)cc([N+](=O)[O-])cc1Cl`, the result in assay [1], in assay [3], in assay [4], in [5], in assay [6] and in [7] was inactive. Moreover, the result in assay [8] was inactive. Also, the concentration at half-maximal activity (AC50) in assay [2] is 12.6 µM (active).
Consider `CCOP(=S)(OCC)SCCSCC`, for which the result in assay [1], in assay [2], in assay [3], in assay [4], in [5] and in assay [6] was inactive. Besides, the result in assay [7] and in [8] was inactive.
On to `CC[C@H](C)[C@H]1O[C@]2(C=C[C@@H]1C)C[C@@H]1C[C@@H](C/C=C(\C)[C@@H](O[C@H]3C[C@H](OC)[C@@H](O[C@H]4C[C@H](OC)[C@@H](NC)[C@H](C)O4)[C@H](C)O3)[C@@H](C)/C=C/C=C3\CO[C@@H]4[C@H](O)C(C)=C[C@@H](C(=O)O1)[C@]34O)O2`, for which the half-maximal activity concentration (AC50) in assay [1] is 1.73 µM (active); in assay [2], 3.98 µM (active); in [3], 8.45 µM (active); in assay [4] it was 7.15 µM (active); in [5] it was 8.8 µM (active); in assay [6], 9.47 µM (active). Moreover, the AC50 in assay [7] is 6.98 µM (active); in assay [8], 10.9 µM (active); in assay [9] it was 5.78 µM (active). Moreover, the outcome in assay [10] was inactive.
In the case of `FC(F)C(F)(F)OCC(Cn1cncn1)c1ccc(Cl)cc1Cl` (stereo not drawn), the outcome in [10], in assay [5], in assay [6], in assay [7] and in assay [8] was inactive. Also, the concentration at half-maximal activity (AC50) in [2] is 29.8 µM (active); in assay [3], 29.7 µM (active); in [4], 26.4 µM (active).
For the compound `CCCSP(=O)(OCC)Oc1ccc(Br)cc1Cl` (stereo not drawn), the result in [1], in [5], in assay [6], in [7], in [8] and in [9] was inactive. Further, the AC50 in assay [2] was 32.1 µM (active); in assay [3] it was 29.8 µM (active); in [4], 29.1 µM (active).
As to `CC(C)[C@H](C(=O)O[C@H](C#N)c1cccc(Oc2ccccc2)c1)c1ccc(Cl)cc1`, the result in assay [1], in assay [2], in [4], in assay [5], in assay [6] and in [7] was inactive. Further, the result in assay [8] was inactive. In assay [3], the AC50 was 2.95 µM (active).
Regarding `CC(=NC#N)N(C)Cc1ccc(Cl)nc1`, the outcome in [1], in assay [10], in assay [2], in assay [3], in assay [4] and in [5] was inactive. Further, the outcome in assay [6], in [7], in assay [8] and in assay [9] was inactive.

(Values after PubChem BioAssay (EPA / NIEHS).)
